This is a sample that favours compounds with a hit; in the whole collection about 3.5% have one here.
GPR151 activ – activators of human GPR151; Q8TDV0; activation, % at 11.2 µM; PathHunter beta-arrestin GPR151 cells, luminescence; 650,000 tested, 1% active; in the data active means activation above about 4.9%
Target sequence (Q8TDV0 whole entry, looked up): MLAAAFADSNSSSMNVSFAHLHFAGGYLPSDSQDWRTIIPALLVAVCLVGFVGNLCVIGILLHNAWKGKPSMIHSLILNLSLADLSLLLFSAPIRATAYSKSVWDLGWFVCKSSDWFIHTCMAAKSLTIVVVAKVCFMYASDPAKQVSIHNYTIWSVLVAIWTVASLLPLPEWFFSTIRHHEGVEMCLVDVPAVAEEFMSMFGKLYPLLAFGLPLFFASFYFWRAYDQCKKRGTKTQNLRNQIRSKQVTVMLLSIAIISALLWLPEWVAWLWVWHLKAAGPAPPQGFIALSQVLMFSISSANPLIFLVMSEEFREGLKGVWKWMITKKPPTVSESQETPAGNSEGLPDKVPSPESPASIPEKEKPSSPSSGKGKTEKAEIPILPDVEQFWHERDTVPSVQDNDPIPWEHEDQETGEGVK
MITF inh – inhibitors of human MITF; O75030; AlphaScreen MITF homodimerization, bead proximity signal; inhibition, % at 2.6 µM; 650,000 tested, 0.91% active; AID 1259374; in the data active means inhibition above about 50%
FBW7 activator – human FBW7 E3 ligase activation, primary screen | Q969H0 | AlphaScreen FBW7–phospho-cyclin E peptide binding, activator screen | normalized activity (activation), % at 26.1 µM | 650,000 tested, 0.13% active; in the data active means normalized activity above about 1.9%;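 further: purified mutant Fbw7 with reduced substrate affinity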
TEAD-YAP block – TEAD-YAP interaction inhibition; HEK-TIYL cells, TEAD-Gal4/YAP UAS-luciferase luminescence; inhibition, % at 9.12 µM; 640,000 tested, 1.4% active; AID 1259422; in the data active means inhibition above about 32%
Hits are given with their value; – = inactive.

SMILES | GPR151 activ | MITF inh | FBW7 activator | TEAD-YAP block
Cc1ccc(C)c(-c2nc3cc(N)ccc3o2)c1 | – | – | – | 37
CC1=CC(C)(C)N(S(=O)(=O)c2ccc(C)cc2)c2cc(C)c(C)cc21 | – | – | – | 65
CCN1CCCC1CNC(=O)c1ccc(-c2ccccc2C)nc1NCc1cccnc1 (stereo unspecified) | – | – | – | –
O=C(Nc1nccs1)c1cn(-c2ccccc2)nc1-c1cccnc1 | – | – | – | 38
Cc1cc(OCC(=O)Nc2ccc(C(=O)OC3CCCCC3)cc2)ccc1Cl | – | – | – | 84
CCC(=O)/C=C1/Sc2ccc(OC)cc2N1CCO | – | – | – | –
COc1cccc(/C=N/NC(=O)c2ccc(-c3ccccc3)cc2)c1O | – | – | – | 82.6
COc1cc(C=C2C(=O)NC(=O)NC2=O)c(O)c([N+](=O)[O-])c1 | – | – | – | –
CNC(=O)c1ccccc1Nc1cc(Nc2ccc(F)cc2OC)ncc1C(F)(F)F | – | – | – | –
Cc1nc(NCCNC(=O)c2ccccc2F)cc(N2CCCC2)n1 | – | – | – | –
CCOC(CNC(=O)CCNC(=O)c1ccc(Br)o1)OCC | – | – | – | –
COC(=O)c1cc(Nc2ccc3c(c2)OCO3)c2cc(C)ccc2n1 | – | – | – | –
O=C(NCc1cccc(Cl)c1)c1cnn2ccccc12 | – | – | – | –
Cc1ccccc1/C=N/NC(=O)c1ccccc1C | – | – | – | –
CCN(c1ccccc1)c1ncnc(N)c1[N+](=O)[O-] | – | – | – | 52
CCOC(=O)c1[nH]c2c([N+](=O)[O-])cc(OC)cc2c1-c1ccccc1 | – | – | – | –
Cc1c(NC(=O)/C(=C\c2ccccc2)NC(=O)c2ccccc2)c(=O)n(-c2ccccc2)n1C | – | – | 1.9 | –
CC1=NN(c2cccc(C(=O)O)c2)C(=O)/C1=C\c1ccco1 | – | 65 | – | –
O=C(CSc1nnc2scc(-c3ccccc3)n12)N1CCCCCC1 | – | – | – | –
CC1(C2CCN(C(=O)CCCc3ccccc3)CC2)NC(=O)N(Cc2ccsc2)C1=O (stereo unspecified) | – | – | – | –
Cc1sc2ncnc(N3CCC(C)CC3)c2c1S(=O)(=O)N1CCOCC1 | – | – | – | –
COc1cc(C2CC(=O)c3c(ccc4ccccc34)N2)ccc1OCc1ccccc1 (stereo unspecified) | – | – | – | –
COc1cc(/C=N/Nc2snc(SC)c2C#N)cc(OC)c1OC | – | – | – | 34
CCCCCCNC(=O)c1cc(Sc2ccc(C)cc2)nc2ccccc12 | – | – | – | –
COc1cc(OC)cc(C(=O)N/N=C\c2ccc(OCC(N)=O)cc2)c1 | – | – | – | 55.7
SMILES | GPR151 activ | MITF inh | FBW7 activator | TEAD-YAP block
CCOc1ccc(N(CC(=O)N2CCOCC2)S(C)(=O)=O)cc1 | – | – | 2.1 | –
Oc1ccc(CN2CCN(c3ccccc3)CC2)c2cccnc12 | – | – | – | –
Cc1cc(Cl)ccc1OCC(=O)Nc1nccs1 | – | – | – | 65
CCN(CC)C(=O)CSc1nnc(-c2ccccc2O)n1Cc1ccco1 | – | – | – | –
CC(=O)NC(c1cccs1)c1ccc2cccnc2c1O (stereo unspecified) | – | 70.0 | – | 91.5
CNC(=O)c1ccccc1Nc1cc(Nc2ccc(N3CCOCC3)cc2OC)ncc1Br | – | – | – | –
CSC1=C(C#N)C(c2ccccc2Cl)C(C(=O)Nc2ccccc2C)=C(C)N1 (stereo unspecified) | – | – | 2.0 | –
O=C(O)c1ccc(NS(=O)(=O)c2cccc(F)c2)cc1 | – | – | – | –
Cn1c(C(=O)NCCc2ccccc2)cc2sccc21 | – | – | – | 41
CC1(C)CC(=O)C=C(NCC2NCCc3ccccc32)C1 (stereo unspecified) | – | – | – | –
COc1ccc(/C=N/n2cnnc2)cc1COc1ccccc1F | – | – | – | –
CCc1cc2c(=O)c(-c3ccc4c(c3)OCCO4)coc2cc1OCC(=O)O | – | – | – | 87.1
CCOc1ccc(/C(O)=C2/C(=O)C(=O)N(CCCN(C)C)C2c2ccc(C(C)(C)C)cc2)c(C)c1 (stereo unspecified) | – | – | – | –
N[n+]1cnn(CC(=O)c2ccc(Cl)cc2Cl)c1 | – | – | – | –
CCOc1ccc(C(=O)Nc2nc3ccccc3s2)cc1 | – | – | – | 57
COc1ccc(S(=O)(=O)Nc2ccccc2Cl)cc1NC(=O)C(C)NC(N)=O (stereo unspecified) | – | – | – | –
COC(=O)CN(C)C(=O)CC1C(=O)NCCN1Cc1ccc(C)cc1 (stereo unspecified) | – | – | – | –
S=C(NNc1nc(N2CCCC2)nc(N2CCCC2)n1)NC1CCCCC1 | – | – | – | 39.2
Cc1cc(C(=O)COC(=O)C2=COCCO2)c(C)n1Cc1cccs1 | – | – | – | 61.6
Brc1cccc(CN2CCN(Cc3ccccn3)CC2)c1 | – | – | – | –
O=C(Cn1cc2c(n1)CCCC2)N1CCc2ccccc2C1 | – | – | – | –
CCOc1ccc(C(C)=O)cc1CSc1nnc(Nc2ccccc2)s1 | – | – | – | 35
C/C(=N\NC(=O)CNC(=O)C1COc2ccccc2O1)c1ccccc1 (stereo unspecified) | – | – | – | –
Oc1ccc(Cl)cc1/C=N/Nc1nnc2c(n1)[nH]c1ccccc12 | – | – | – | –
CCOC(=O)C1=C(C)NC2=C(C(=O)CC(c3ccco3)C2)C1c1cccs1 (stereo unspecified) | – | – | – | 63
SMILES | GPR151 activ | MITF inh | FBW7 activator | TEAD-YAP block
COc1ccc2c(c1)O[C@@H]1COc3cc(OC)c(OC)cc3[C@@H]1C2=O | – | – | – | 32
CCOc1ccc(C(=S)N2CCCC2)cc1 | – | – | – | –
COc1ccc(C(=O)N2CCN(CC3CC=CCC3)CC2)cc1OC (stereo unspecified) | – | – | – | –
CCN1C(=O)CC(C(=O)Nc2ccc(Br)cc2)SC1=Nc1ccc(OC)cc1 (stereo unspecified) | – | – | – | 34
O=C(N/N=C/c1ccccc1O)c1n[nH]c2c1CCCC2 | – | – | – | 33
COc1ccccc1N1CC(C)Cn2c1nc1c2c(=O)n(Cc2ccccc2)c(=O)n1C (stereo unspecified) | – | – | – | –
CSc1ccc2nc(N3CCN(C(=O)c4c(C)cnn4C)CC3)sc2c1 | – | – | – | 43.6
Cc1ccccc1C1C(C#N)=C(N)N(N(C)C)C2=C1C(=O)CC(c1ccccc1)C2 (stereo unspecified) | – | – | – | 64
CC(C)N1CCC(=NNC(=O)c2cc(O)c(O)c(O)c2)CC1 | – | 85 | – | –
Cc1cc(Nc2nc3ccccc3[nH]c2=O)n(-c2ccc([N+](=O)[O-])cc2)n1 | – | – | – | 59
CC(C)(C)c1ccc(C(=O)NC(CC(=O)O)c2cccc([N+](=O)[O-])c2)cc1 (stereo unspecified) | – | – | – | –
Cc1ccccc1NC(=O)Cn1nnc(C(=O)NCc2cccs2)c1N | – | – | – | 46
O=C(CCNS(=O)(=O)c1ccc2[nH]c(=O)ccc2c1)Nc1cccc2c1CCCC2 | – | – | – | –
O=C1NC(=Nc2ccc(O)cc2)S/C1=C\c1cccc(O)c1 | – | – | – | 57
CC(C)Cc1ccc(S(=O)(=O)Nc2ccc3c(c2)n(C)c(=O)n3C)cc1 | – | – | – | 33

Screens deposited in PubChem by The Scripps Research Institute Molecular Screening Center.
